Data: article PMC5540273 (PLoS ONE, 2017)

Tests used:
Details in all cases: concentration: 1 μM, replicates: in singlicate; n = 1
SRPK1 = system: SRPK1
SRPK2 = system: SRPK2
SRPK3 = system: SRPK3
STK16 = system: STK16
STK33 = system: STK33
STK35 = system: STK35
STK36 = system: STK36
STK39 = system: STK39
SYK = system: SYK
SgK110 = system: SgK110
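Note: KINOMEscan kinase panel screen.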

CCC(=O)c1c(-c2ccccc2)c2cc(Cl)ccc2c(=O)n1Cc1cc(S(C)(=O)=O)n(CC(N)=O)n1
%Inh (SRPK1): 0%
%Inh (SRPK2): 0%
%Inh (SRPK3): 0%
%Inh (STK16): 16%
%Inh (STK33): 17%
%Inh (STK35): 0%
%Inh (STK36): 0%
%Inh (STK39): 0%
%Inh (SYK): 9%
%Inh (SgK110): 0%

Cc1ccc(-c2ccc3c(ccc4sc5c(c43)NC[C@@H](C)N=C5N(C)C)n2)cn1
%Inh (SRPK1): 0%
%Inh (SRPK2): 6%
%Inh (SRPK3): 25%
%Inh (STK16): 0%
%Inh (STK33): 0%
%Inh (STK35): 0%
%Inh (STK36): 0%
%Inh (STK39): 0%
%Inh (SYK): 0%
%Inh (SgK110): 14%

CCc1ccc(-c2ccc3c(c2)-c2nn(C)cc2S(=O)(=O)N3C)cc1
%Inh (SRPK1): 0%
%Inh (SRPK2): 0%
%Inh (SRPK3): 0%
%Inh (STK16): 0%
%Inh (STK33): 2%
%Inh (STK35): 0%
%Inh (STK36): 0%
%Inh (STK39): 0%
%Inh (SYK): 27%
%Inh (SgK110): 12%

CN(C)c1cc(-c2ccc3c(N)n[nH]c3c2)nc(N)n1 [GSK2219329]
%Inh (SRPK1): 0%
%Inh (SRPK2): 0%
%Inh (SRPK3): 0%
%Inh (STK16): 0%
%Inh (STK33): 0%
%Inh (STK35): 0%
%Inh (STK36): 0%
%Inh (STK39): 0%
%Inh (SYK): 17%
%Inh (SgK110): 0%
